Measured values taken from PubChem BioAssay (NCATS).
Results filed as inconclusive are left out. Activity calls are given as the source filed them. Calls come from the whole dose curve; as a rule, active = well fitted curve in the direction sought with a large enough effect; inconclusive = small, poorly fitted or top-dose-only effect, or another doubt; inactive = no such curve, though single readings can be large; an effect the other way counts as inactive or inconclusive.

Key:
NIH3T3 = experiment: qHTS assay to identify novel small-molecules to repurpose for Merkel cell carcinoma treatment (AID 1296009); conditions: MCC and control cell lines, CellTiter-Glo viability, 72 h; at 44.8 µM (top of the series) unless noted; note: nearly all actives have a fitted effect of over 60% in size
Summary of the method: (§1)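 72 hr, 37 degree celsius; NPC 8-pt / MIPE 11-pt dose response; compound pinned in DMSO; CellTiter-Glo, 10 min RT, luminescence; normalized to no-cell and DMSO controls.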

C33A = experiment: Primary qHTS to identify gynecologic anti-cancer compounds using libraries of approved drugs and bioactive compounds (AID 1345084); conditions: Gynecologic cancer cell panel viability, ATPlite luminescence, 48 h; series mostly up to 57.5 µM; note: % is set by controls: 0 for no effect and ±100 for the full control effect; nearly all actives have a fitted effect of over 55% in size
Summary of the method: (§2)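 Cells, 1,000 per well, plated 16 h, then exposed 48 h at 37 C to compounds. Viability by ATPlite luminescence after 15 min at room temperature.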

CAOV3 = experiment: as above; conditions: Gynecologic cancer cell panel viability, ATPlite luminescence, 48 h; series mostly up to 57.5 µM
Summary of the method: as §2

CASKI = experiment: as above; conditions: Gynecologic cancer cell panel viability, ATPlite luminescence, 48 h; series mostly up to 57.5 µM
Summary of the method: as §2

Es-2 = experiment: as above; conditions: Gynecologic cancer cell panel viability, ATPlite luminescence, 48 h; series mostly up to 57.5 µM
Summary of the method: as §2

HeLa = experiment: as above; conditions: Gynecologic cancer cell panel viability, ATPlite luminescence, 48 h; series mostly up to 57.5 µM
Summary of the method: as §2

Hek293T [1] = experiment: as above; conditions: Gynecologic cancer cell panel viability, ATPlite luminescence, 48 h, control line for the selectivity index; series mostly up to 57.5 µM
Summary of the method: as §2

JEG-3 = experiment: as above; conditions: Gynecologic cancer cell panel viability, ATPlite luminescence, 48 h; series mostly up to 57.5 µM
Summary of the method: as §2

OV90 = experiment: as above; conditions: Gynecologic cancer cell panel viability, ATPlite luminescence, 48 h; series mostly up to 57.5 µM
Summary of the method: as §2

PA-1 = experiment: as above; conditions: Gynecologic cancer cell panel viability, ATPlite luminescence, 48 h; series mostly up to 57.5 µM
Summary of the method: as §2

SKOV3 = experiment: as above; conditions: Gynecologic cancer cell panel viability, ATPlite luminescence, 48 h; series mostly up to 57.5 µM
Summary of the method: as §2

Tov-21-G = experiment: as above; conditions: Gynecologic cancer cell panel viability, ATPlite luminescence, 48 h; series mostly up to 57.5 µM
Summary of the method: as §2

Tov112D = experiment: as above; conditions: Gynecologic cancer cell panel viability, ATPlite luminescence, 48 h; series mostly up to 57.5 µM
Summary of the method: as §2

HEK293T [2] = experiment: qHTS assay to identify novel small-molecules to repurpose for Merkel cell carcinoma treatment (AID 1296009); conditions: MCC and control cell lines, CellTiter-Glo viability, 72 h; at 44.8 µM (top of the series) unless noted; note: nearly all actives have a fitted effect of over 60% in size
Summary of the method: as §1

Cn1cc(CCn2cnc(-c3cnn(C)c3)c2-c2ccc(C#N)cc2)cn1
inactive: outcome (NIH3T3) | Potency (C33A) | Potency (CAOV3) | outcome (CASKI) | Potency (Es-2) | Potency (HeLa) | Potency (Hek293T [1]) | Potency (JEG-3) | Potency (OV90) | Potency (PA-1) | Potency (SKOV3) | Potency (Tov-21-G) | Potency (Tov112D)

CC(=O)OCC1OC(O[C@H]2CC[C@@]3(C)C(CC[C@]4(C)C3CC=C3[C@@H]5CC(C)(C)CC[C@]5(C(=O)O)CC[C@]34C)[C@]2(C)CO)C(O)C(O)C1OC1OC(C)C(O)C(OC2OCC(O)C(O)C2O)C1O (some centres not stated)
inactive: outcome (NIH3T3) inactive [at 9.27 µM] | activity change, negative = cytotoxicity (C33A) -0.849% [at 11.6 µM] | activity change, negative = cytotoxicity (CAOV3) 3.79% [at 11.6 µM] | activity change, negative = cytotoxicity (CASKI) 14.3% [at 11.6 µM] | activity change, negative = cytotoxicity (Es-2) 2.8% [at 11.6 µM] | activity change, negative = cytotoxicity (HeLa) 8.24% [at 11.6 µM] | activity change, negative = cytotoxicity (Hek293T [1]) 6.88% [at 11.6 µM] | activity change, negative = cytotoxicity (JEG-3) 4.64% [at 11.6 µM] | activity change, negative = cytotoxicity (OV90) -3.49% [at 11.6 µM] | activity change, negative = cytotoxicity (PA-1) -3.48% [at 11.6 µM] | activity change, negative = cytotoxicity (SKOV3) 19.9% [at 11.6 µM] | activity change, negative = cytotoxicity (Tov-21-G) 6.07% [at 11.6 µM] | activity change, negative = cytotoxicity (Tov112D) 0% [at 11.6 µM]

COC(=O)[C@H](Cc1ccc([N+](=O)[O-])cc1)NC(=O)c1cccc2ccccc12
inactive: outcome (HEK293T [2]) | Potency (C33A) | outcome (CASKI) | Potency (Es-2) | Potency (HeLa) | Potency (Hek293T [1]) | Potency (JEG-3) | Potency (OV90) | Potency (PA-1) | Potency (Tov-21-G) | Potency (Tov112D)

COc1cc(Nc2nc3c(s2)CCCC3c2ccccc2)ccc1-n1cnc(C)c1 (configuration not stated)
inactive: outcome (NIH3T3) inactive [at 9.27 µM] | activity change, negative = cytotoxicity (C33A) 6.98% [at 11.6 µM] | activity change, negative = cytotoxicity (CAOV3) 6.61% [at 11.6 µM] | activity change, negative = cytotoxicity (CASKI) 15.8% [at 11.6 µM] | activity change, negative = cytotoxicity (Es-2) 3.55% [at 11.6 µM] | activity change, negative = cytotoxicity (HeLa) -6.36% [at 11.6 µM] | activity change, negative = cytotoxicity (Hek293T [1]) 8.6% [at 11.6 µM] | activity change, negative = cytotoxicity (JEG-3) 2.94% [at 11.6 µM] | activity change, negative = cytotoxicity (OV90) 7.49% [at 11.6 µM] | activity change, negative = cytotoxicity (PA-1) 7.13% [at 11.6 µM] | activity change, negative = cytotoxicity (SKOV3) 7.37% [at 11.6 µM] | activity change, negative = cytotoxicity (Tov-21-G) 9.24% [at 11.6 µM] | activity change, negative = cytotoxicity (Tov112D) 0.142% [at 11.6 µM]

COc1ccc(CCc2nc3cc(-c4c(C)noc4C)ccc3n2C[C@H](C)N2CCOCC2)cc1Cl
inactive: outcome (NIH3T3) | Potency (C33A) | Potency (CAOV3) | outcome (CASKI) | Potency (Es-2) | Potency (HeLa) | Potency (Hek293T [1]) | Potency (JEG-3) | Potency (OV90) | Potency (PA-1) | Potency (SKOV3) | Potency (Tov-21-G) | Potency (Tov112D)

CC(C)[C@@](O)(c1ccc2cc(OC(F)F)c(OC(F)F)cc2c1)c1cn[nH]n1
inactive: outcome (NIH3T3) | Potency (C33A) | Potency (CAOV3) | outcome (CASKI) | Potency (Es-2) | Potency (HeLa) | Potency (Hek293T [1]) | Potency (JEG-3) | Potency (OV90) | Potency (PA-1) | Potency (SKOV3) | Potency (Tov-21-G) | Potency (Tov112D)

Nc1ncnc2c1c(COc1cccc(Cl)c1)nn2C1CCOCC1
inactive: outcome (NIH3T3) | Potency (C33A) | Potency (CAOV3) | outcome (CASKI) | Potency (Es-2) | Potency (HeLa) | Potency (Hek293T [1]) | Potency (JEG-3) | Potency (OV90) | Potency (PA-1) | Potency (SKOV3) | Potency (Tov-21-G) | Potency (Tov112D)

C[C@@H]1O[C@@H](O[C@H]2[C@H](O[C@H]3[C@H](O[C@H]4CC[C@@]5(C)C(CC[C@]6(C)C5CC=C5[C@@H]7CC(C)(C)C[C@@H](O)[C@]7(C)CC[C@]56C)[C@@]4(C)CO)O[C@H](C(=O)O)[C@@H](O)[C@@H]3O)O[C@H](C(=O)O)[C@H](O)[C@@H]2O)[C@H](O)[C@H](O)[C@H]1O (some centres not stated)
inactive: outcome (NIH3T3) inactive [at 9.27 µM] | activity change, negative = cytotoxicity (C33A) 8.86% [at 11.6 µM] | activity change, negative = cytotoxicity (CAOV3) -0.141% [at 11.6 µM] | activity change, negative = cytotoxicity (CASKI) 16.2% [at 11.6 µM] | activity change, negative = cytotoxicity (Es-2) -1.06% [at 11.6 µM] | activity change, negative = cytotoxicity (HeLa) 4.67% [at 11.6 µM] | activity change, negative = cytotoxicity (Hek293T [1]) 5.2% [at 11.6 µM] | activity change, negative = cytotoxicity (JEG-3) 7.1% [at 11.6 µM] | activity change, negative = cytotoxicity (OV90) 2.01% [at 11.6 µM] | activity change, negative = cytotoxicity (PA-1) 0.484% [at 11.6 µM] | activity change, negative = cytotoxicity (SKOV3) 10.8% [at 11.6 µM] | activity change, negative = cytotoxicity (Tov-21-G) 13.2% [at 11.6 µM] | activity change, negative = cytotoxicity (Tov112D) 5.35% [at 11.6 µM]

Cc1ccccc1NC(=O)Nc1ccc(CN2C(=O)N([C@@H](CC(C)C)C(=O)N[C@@H](CC(=O)O)c3ccccc3)C(=O)C2(C)C)cc1
inactive: outcome (HEK293T [2]) | Potency (C33A) | outcome (CASKI) | Potency (Es-2) | Potency (HeLa) | Potency (Hek293T [1]) | Potency (JEG-3) | Potency (OV90) | Potency (PA-1) | Potency (Tov-21-G) | Potency (Tov112D)

CC(=O)OC1CCC2(C)C(CCC3(C)C2CC=C2C4CC(C)(C)CCC4(C)CCC23C)C1(C)C(=O)O (configuration not stated)
inactive: outcome (HEK293T [2]) inactive [at 17.4 µM] | Potency (C33A) | outcome (CASKI) | Potency (Es-2) | Potency (HeLa) | Potency (Hek293T [1]) | Potency (JEG-3) | Potency (OV90) | Potency (PA-1) | Potency (SKOV3) | Potency (Tov-21-G) | Potency (Tov112D)

C/C=C/C=C/C(=O)OC1CC/C=C/C(O)C(O)C(CCC)OC1=O (configuration not stated)
inactive: outcome (NIH3T3) | Potency (C33A) | Potency (CAOV3) | outcome (CASKI) | Potency (Es-2) | Potency (HeLa) | Potency (Hek293T [1]) | Potency (JEG-3) | Potency (OV90) | Potency (PA-1) | Potency (SKOV3) | Potency (Tov-21-G) | Potency (Tov112D)

CC1C(=O)OCC2=CC[N+]3([O-])CCC(OC(=O)C(C)(O)C1(C)O)C23 (configuration not stated)
inactive: outcome (NIH3T3) | Potency (C33A) | Potency (CAOV3) | outcome (CASKI) | Potency (Es-2) | Potency (HeLa) | Potency (Hek293T [1]) | Potency (JEG-3) | Potency (OV90) | Potency (PA-1) | Potency (SKOV3) | Potency (Tov-21-G) | Potency (Tov112D)

O=C(/C=C/c1ccc(O)cc1)OC[C@H]1O[C@H](O[C@@]2(CO)O[C@@H](CO)[C@H](O)[C@H]2O)[C@H](O)[C@@H](O)[C@@H]1O
inactive: outcome (HEK293T [2]) inactive [at 17.4 µM] | Potency (C33A) | outcome (CASKI) | Potency (Es-2) | Potency (HeLa) | Potency (Hek293T [1]) | Potency (JEG-3) | Potency (OV90) | Potency (PA-1) | Potency (Tov-21-G) | Potency (Tov112D)
